Data: PubChem BioAssay (NCATS)
Records with an inconclusive call do not appear. A number with no mark means an inactive call. Active and inactive are the calls of the source. The call rests on the fitted dose curve; tested in HEK293 reporter line.

test: qHTS for Inhibitors of the Functional Ribonucleoprotein Complex (vRNP) of Lassa (LASV) Arenavirus: Viability assay - alamar blue signal for LASV Primary Screen (AID 1347083); conditions: cell viability, alamar blue fluorescence (LASV minigenome counter-screen); series mostly up to 57.5 µM; activity change, negative = reduced viability: at the top concentration
Further: nearly all actives have a fitted effect of over 80% in size.
On the % scale 0 is the no-effect control and ±100 the full control effect.

Row | SMILES | activity change, negative = reduced viability [%] | Potency
1 | Nc1ccc(-c2nc3ccc(-c4nc5ccc(N)cc5[nH]4)cc3[nH]2)cc1 | -6.6 | –
2 | O=C1C2C=CC=CC2=NC(=S)N1CCN1CCC(=C(c2ccc(F)cc2)c2ccc(F)cc2)CC1 (stereo not given) | 19.1 | –
3 | CC(=O)[C@H]1CCC2C3CC=C4C[C@@H](OS(=O)(=O)O)CC[C@]4(C)C3CC[C@@]21C (stereo not given in full) | – | inactive
4 | CCCCCCCCCCCCCCCCCCNC(=O)OCC(COP(=O)([O-])OCC[n+]1ccsc1)OC (stereo not given) | -9.27 | –
5 | COc1ccc(-c2ccc(N)[n+](CCCC(=O)O)n2)cc1 | 1.51 | –
6 | COc1cccc(OC)c1OCCNCC1COc2ccccc2O1 (stereo not given) | -5.86 | –
7 | O=C(O)[C@@H]1C[C@H](C(=O)O)N1 | -1.15 | –
8 | CCCOC(=O)c1c(-c2ccccc2)nc(CC)c(C(=O)SCC)c1CCC | 6.68 | –
9 | Cc1cccc(C)c1OCC(N)C(C)C (stereo not given) | 4.13 | –
10 | CC1(C)CCC2=C(O1)c1ccccc1C(=O)C2=O | – | inactive
11 | c1ccc(-c2ccccn2)nc1 | 3.51 | –
12 | CC(C)(C)c1onc(OCP(=O)(O)O)c1CC(N)C(=O)O (stereo not given) | – | inactive
13 | Cc1ccc(C(=O)O[C@H](C(=O)O)[C@@H](OC(=O)c2ccc(C)cc2)C(=O)O)cc1 (tested in a mixture with another compound) | 16.5 | –
14 | CC1CN(S(=O)(=O)c2cccc3cnccc23)CCN1 (stereo not given) | -24.8 | –
15 | NC(=O)c1ccccc1 | – | inactive
16 | O=c1onc2n1-c1cc(Br)ccc1OC2 | -3.4 | –
17 | N#C/C(=C\c1ccc(O)c(O)c1)C(=O)Nc1ccccc1 | -6.25 | –
18 | O=C1O/C(=C/Br)CCC1c1cccc2ccccc12 (stereo not given) | 23.4 | –
19 | N[C@@H](Cc1cnc[nH]1)C(=O)O | – | inactive
20 | COC(=O)c1c(C)[nH]c(C)c1C(=O)c1ccccc1Cc1ccccc1 | 6.01 | –

Row | SMILES | activity change, negative = reduced viability [%] | Potency
21 | CCCCCC(O)CCCC(=O)O (stereo not given) | 10.7 | –
22 | N=C(N)c1ccccc1 | -0.377 | –
23 | CCCCC/C=C\CC(O)/C=C/c1cccc(CC(O)CCCCO)n1 (stereo not given) | 18.3 | –
24 | OC[C@H]1O[C@@H](n2cnc3cncnc32)[C@H](O)[C@@H]1O | – | inactive
25 | N[C@@H](CCCC(=O)O)C(=O)O | – | inactive
26 | CSC(N)=NCCC[C@H](N)C(=O)O | 4.35 | –
27 | O=C(O)CC1CCCc2ccccc2C1O (stereo not given) | -1.35 | –
28 | Nc1ccc(CCNc2ncnc3c2ncn3C2OC(CO)C(O)C2O)cc1 (stereo not given) | 7.77 | –
29 | NC(N)=NC(N)=Nc1cccc(Cl)c1 | 8.9 | –
30 | CCCCS(=N)(=O)CC[C@H](N)C(=O)O (stereo not given in full) | 2.16 | –
31 | CCCN(CCc1ccccc1)C1CCc2c(O)cccc2C1 (stereo not given) | -2.1 | –
32 | CN1C2CCC1CC(OC(=O)C(O)c1ccccc1)C2 (stereo not given) | 5.73 | –
33 | CN1CCC[C@H]1c1cccnc1 | 15.1 | –
34 | NC(CCCP(=O)(O)O)C(=O)O (stereo not given) | 16.5 | –
35 | NC1(C(=O)O)CCc2cc(C(=O)O)ccc21 (stereo not given) | 5.2 | –
36 | C[C@@H](NCCc1ccc(O)cc1)[C@@H](O)c1ccc(O)cc1 | 0.983 | –
37 | CCCc1c(-c2ccc(O)cc2)nn(-c2ccc(O)cc2)c1-c1ccc(O)cc1 | -15 | –
38 | CC1CCN=C(N)S1 (stereo not given) | -3.31 | –
39 | CCCCCCCCCCCCCCSCC(=O)O | -1.3 | –
40 | OCC1O[C@H](O)C(Cl)C(O)C1O (stereo not given in full) | 19.3 | –

test: qHTS for Inhibitors of the Functional Ribonucleoprotein Complex (vRNP) of Lymphocytic Choriomeningitis Arenaviruses (LCMV): Viability assay - alamar blue signal for LCMV Primary Screen (AID 1347085); conditions: alamar blue viability counter-screen, LCMV vRNP screen cells; series mostly up to 57.5 µM; activity change, negative = lower viability: at the top concentration

Row | SMILES | activity change, negative = lower viability [%] | Potency
41 | Nc1ccc(-c2nc3ccc(-c4nc5ccc(N)cc5[nH]4)cc3[nH]2)cc1 | -11.4 | –
42 | O=C1C2C=CC=CC2=NC(=S)N1CCN1CCC(=C(c2ccc(F)cc2)c2ccc(F)cc2)CC1 (stereo not given) | 18.2 | –
43 | CC(=O)[C@H]1CCC2C3CC=C4C[C@@H](OS(=O)(=O)O)CC[C@]4(C)C3CC[C@@]21C (stereo not given in full) | – | inactive
44 | CCCCCCCCCCCCCCCCCCNC(=O)OCC(COP(=O)([O-])OCC[n+]1ccsc1)OC (stereo not given) | 8.85 | –
45 | COc1ccc(-c2ccc(N)[n+](CCCC(=O)O)n2)cc1 | -0.607 | –
46 | COc1cccc(OC)c1OCCNCC1COc2ccccc2O1 (stereo not given) | -20.2 | –
47 | O=C(O)[C@@H]1C[C@H](C(=O)O)N1 | -7.39 | –
48 | CCCOC(=O)c1c(-c2ccccc2)nc(CC)c(C(=O)SCC)c1CCC | 3.24 | –
49 | Cc1cccc(C)c1OCC(N)C(C)C (stereo not given) | 4.13 | –
50 | CC1(C)CCC2=C(O1)c1ccccc1C(=O)C2=O | – | inactive
51 | c1ccc(-c2ccccn2)nc1 | -1.42 | –
52 | CC(C)(C)c1onc(OCP(=O)(O)O)c1CC(N)C(=O)O (stereo not given) | – | inactive
53 | Cc1ccc(C(=O)O[C@H](C(=O)O)[C@@H](OC(=O)c2ccc(C)cc2)C(=O)O)cc1 (tested in a mixture with another compound) | 0.478 | –
54 | CC1CN(S(=O)(=O)c2cccc3cnccc23)CCN1 (stereo not given) | -1.93 | –
55 | NC(=O)c1ccccc1 | – | inactive
56 | O=c1onc2n1-c1cc(Br)ccc1OC2 | -4.63 | –
57 | N#C/C(=C\c1ccc(O)c(O)c1)C(=O)Nc1ccccc1 | -12.4 | –
58 | O=C1O/C(=C/Br)CCC1c1cccc2ccccc12 (stereo not given) | 20.1 | –
59 | N[C@@H](Cc1cnc[nH]1)C(=O)O | – | inactive
60 | COC(=O)c1c(C)[nH]c(C)c1C(=O)c1ccccc1Cc1ccccc1 | 14.4 | –

Row | SMILES | activity change, negative = lower viability [%] | Potency
61 | CCCCCC(O)CCCC(=O)O (stereo not given) | 15.2 | –
62 | N=C(N)c1ccccc1 | 8.57 | –
63 | CCCCC/C=C\CC(O)/C=C/c1cccc(CC(O)CCCCO)n1 (stereo not given) | 2.79 | –
64 | OC[C@H]1O[C@@H](n2cnc3cncnc32)[C@H](O)[C@@H]1O | – | inactive
65 | N[C@@H](CCCC(=O)O)C(=O)O | – | inactive
66 | CSC(N)=NCCC[C@H](N)C(=O)O | 11.8 | –
67 | O=C(O)CC1CCCc2ccccc2C1O (stereo not given) | -0.403 | –
68 | Nc1ccc(CCNc2ncnc3c2ncn3C2OC(CO)C(O)C2O)cc1 (stereo not given) | 7.9 | –
69 | NC(N)=NC(N)=Nc1cccc(Cl)c1 | 20.9 | –
70 | CCCCS(=N)(=O)CC[C@H](N)C(=O)O (stereo not given in full) | 3.05 | –
71 | CCCN(CCc1ccccc1)C1CCc2c(O)cccc2C1 (stereo not given) | -5.34 | –
72 | CN1C2CCC1CC(OC(=O)C(O)c1ccccc1)C2 (stereo not given) | 1.41 | –
73 | CN1CCC[C@H]1c1cccnc1 | 11.8 | –
74 | NC(CCCP(=O)(O)O)C(=O)O (stereo not given) | 7.3 | –
75 | NC1(C(=O)O)CCc2cc(C(=O)O)ccc21 (stereo not given) | 1.86 | –
76 | C[C@@H](NCCc1ccc(O)cc1)[C@@H](O)c1ccc(O)cc1 | 4.38 | –
77 | CCCc1c(-c2ccc(O)cc2)nn(-c2ccc(O)cc2)c1-c1ccc(O)cc1 | -14.1 | –
78 | CC1CCN=C(N)S1 (stereo not given) | -12.6 | –
79 | CCCCCCCCCCCCCCSCC(=O)O | -0.471 | –
80 | OCC1O[C@H](O)C(Cl)C(O)C1O (stereo not given in full) | -4.94 | –
